Our source for the AC50 and outcome values is PubChem BioAssay (EPA / NIEHS).

Read-out in assay [1]: Interleukin 17F (IL17F), IL17F (gene 112744)
Put plainly: BSK_BT_xIL17F: BioMAP Diversity Plus: BT Assay for Interleukin 17F (IL17F) Biomarker Activity (AID 2284243). Particulars: primary human B cells with PBMC. A digest of the protocol: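 Human B cells co-cultured with PBMC; secreted IL-17F quantified by LumineX xMAP 24 hours after chemical dosing. Activity fitted in the positive direction against DMSO negative control as baseline.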

Read-out in assay [2]: Actin alpha 1 (ACTA1), ACTA1 (gene 58)
Nature of the assay: BSK_MyoF_ACTA1: BioMAP Diversity Plus: MyoF Assay for Actin alpha 1 (ACTA1) Biomarker Activity (AID 2284244). Particulars: primary human lung fibroblasts. In a few lines:
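Human lung fibroblast (MyoF system) cultures dosed with test chemical; alpha-SMA measured by ELISA 24 h after dosing, normalized to DMSO control. Cytotoxicity tracked in parallel cultures by SRB total-protein staining.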

Read-out in assay [3]: Interleukin 2 (IL2), IL2 (gene 3558)
Nature of the assay: BSK_BT_xIL2: BioMAP Diversity Plus: BT Assay for Interleukin 2 (IL2) Biomarker Activity (AID 2284245). As to conditions: primary human B cells with PBMC. In a few lines: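 Human B cell plus PBMC co-culture, 24 h after chemical dosing; secreted IL-2 quantified by Luminex xMAP multiplex, fitted for signal gain against DMSO baseline.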

Read-out in assay [4]: Basic fibroblast growth factor (bFGF), FGF2 (gene 2247)
Put plainly: BSK_MyoF_bFGF: BioMAP Diversity Plus: MyoF Assay for Basic fibroblast growth factor (bFGF) Biomarker Activity (AID 2284246). As to conditions: primary human lung fibroblasts. In a few lines:
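Human lung fibroblast cultures were dosed and measured 24 h later in 96-well format. bFGF biomarker levels quantified by ELISA, with activity fitted in the positive direction against DMSO.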

Read-out in assay [5]: Monokine induced gamma interferon (MIG), CXCL9 (gene 4283)
Nature of the assay: BSK_KF3CT_MIG: BioMAP Diversity Plus: KF3CT Assay for Monokine induced gamma interferon (MIG) Biomarker Activity (AID 2284248). Particulars: primary human keratinocytes with fibroblasts. A digest of the protocol: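 Parallel cultures were stained with SRB (560 nm) to check cytotoxicity. MIG was quantified by ELISA in a primary human skin keratinocyte/fibroblast co-culture 24 h post-dosing, with gain of signal fitted relative to DMSO.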

Read-out in assay [6]: Vascular cell adhesion molecule 1 (VCAM1), VCAM1 (gene 7412)
Put plainly: BSK_BF4T_VCAM1: BioMAP Diversity Plus: BF4T Assay for Vascular cell adhesion molecule 1 (VCAM1) Biomarker Activity (AID 2284249). Particulars: primary human bronchial epithelial cells with fibroblasts. In a few lines: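 Human bronchial epithelial cell and dermal fibroblast co-culture exposed 24 h. VCAM-1 measured by ELISA; parallel SRB total-protein staining for cytotoxicity. Fitted in positive direction relative to DMSO.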

Read-out in assay [7]: Collagen I, COL1A1 (gene 1277)
Put plainly: BSK_hDFCGF_CollagenI: BioMAP Diversity Plus: hDFCGF Assay for Collagen I Biomarker Activity (AID 2284250). As to conditions: primary human foreskin fibroblasts. A digest of the protocol:
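Primary human foreskin fibroblasts exposed to chemical for 24 h; Collagen I levels measured by ELISA. Cytotoxicity checked by SRB total-protein staining in parallel cultures.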

Read-out in assay [8]: Interferon-inducible T-cell alpha chemoattractant (ITAC), CXCL11 (gene 6373)
Nature of the assay: BSK_hDFCGF_ITAC: BioMAP Diversity Plus: hDFCGF Assay for Interferon-inducible T-cell alpha chemoattractant (ITAC) Biomarker Activity (AID 2284251). As to conditions: primary human foreskin fibroblasts. A digest of the protocol: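 Primary human foreskin fibroblasts (hDFCGF system) treated for 24 h; I-TAC quantified by ELISA. Gain-direction fitting versus DMSO; parallel SRB staining of total protein flagged overt cytotoxicity.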

Read-out in assay [9]: Monocyte Chemoattractant Protein-1 (MCP1), CCL2 (gene 6347)
Nature of the assay: BSK_IMphg_MCP1: BioMAP Diversity Plus: IMphg Assay for Monocyte Chemoattractant Protein-1 (MCP1) Biomarker Activity (AID 2284253). As to conditions: primary human endothelial cells with macrophages. In a few lines:
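Human venular endothelial cells co-cultured with macrophages; MCP-1 measured by ELISA 24 hours post-dose and fitted against DMSO. Cytotoxicity monitored by SRB total-protein staining in parallel cultures.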

Read-out in assay [10]: Interleukin-8 (IL8), CXCL8 (gene 3576)
Nature of the assay: BSK_KF3CT_IL8: BioMAP Diversity Plus: KF3CT Assay for Interleukin-8 (IL8) Biomarker Activity (AID 2284254). As to conditions: primary human keratinocytes with fibroblasts. A digest of the protocol:
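IL-8 by ELISA in primary human skin co-culture (keratinocytes plus fibroblasts) 24 h post-dose, DMSO as baseline. Cytotoxicity assessed in parallel by sulforhodamine B total-protein staining.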

SMILES strings stand for the structures. Values joined by “and” are separate entries in the source; they are usually repeats but may differ in a detail not shown here. Equal entries are not always repeated. Where a structure was tested more than once in an assay, its records may differ in their call. Active and inactive are the calls of the source. Rule for the calls: active = hit-call score of the fitted dose curve at least 0.9, where 1 is the maximum; inactive = score below 0.9.

By AC50 is commonly meant the midpoint of the concentration-response curve, whichever way the signal moves. In the case of `OCC(F)(F)OC(F)(F)C(F)(F)OC(F)(F)C(F)(F)OC(F)(F)CO`, the AC50 was 22.8 µM (active) and 20.7 µM (active) in [1]; 20.5 µM (active) and 30 µM (active) in assay [2]; 23 µM (active) and 22.1 µM (active) in [8]; 7.09 µM (active) in assay [9]. The outcome in assay [3], in assay [4], in assay [5], in assay [6], in assay [7] and in [9] was inactive. Also, in assay [10], the result was inactive.
For the molecule `CC(C)Nc1ccc(Nc2ccccc2)cc1`, the AC50 in assay [1] was 4.55 µM (active); in assay [2] it was 22.7 µM (active); in assay [3], 5.05 µM (active); in assay [4], 30.5 µM (active).
With `CCCCOCCOP(=O)(OCCOCCCC)OCCOCCCC`, the result in [1], in [2], in assay [3] and in assay [4] was inactive.
For `COP(=O)(O)OC`, the result in assay [1], in assay [2], in assay [3] and in assay [4] was inactive.
As to `O=c1ssc(Cl)c1Cl`, the AC50 in assay [1] is 6.3 µM (active); in [2] it was 6.24 µM (active); in assay [3], 6.44 µM (active); in assay [4] it was 11.4 µM (active).
In the case of `CC(O)C(F)(F)C(F)(F)F` (stereo not given), the outcome in assay [1], in assay [2], in assay [3], in assay [4], in assay [5] and in assay [6] was inactive. In addition, the result in assay [7], in [8], in assay [9] and in [10] was inactive.
As for `O=C(O)C(F)(OC(F)(F)C(F)(F)C(F)(F)F)C(F)(F)F` (stereo not given), the outcome in assay [1], in assay [2], in assay [3], in assay [4], in assay [5] and in [6] was inactive. The outcome in assay [7], in assay [8], in assay [9] and in assay [10] was inactive.
As to `O=C(O)C(F)(F)OC(F)(F)C(F)(F)OC(F)(F)C(=O)O`, the outcome in assay [1], in assay [2], in [3], in assay [4], in [5] and in assay [6] was inactive. In addition, the outcome in assay [7], in assay [8], in assay [9] and in [10] was inactive.
Regarding `OCC(F)(F)OC(F)(F)C(F)(F)OC(F)(F)CO`, the outcome in assay [1], in [2], in assay [3], in assay [4], in assay [5] and in assay [6] was inactive. The outcome in assay [7], in assay [8], in assay [9] and in assay [10] was inactive.
As to `CCOP(=S)(OCC)SCS(=O)(=O)CC`, the result in assay [1], in assay [2], in [3] and in assay [4] was inactive.
As for `OCC(F)(F)OC(F)(F)C(F)(F)OC(F)(F)C(F)(F)OC(F)(F)F`, the AC50 in [1] was 30 µM (active) and 22.2 µM (active); in [2], 18.3 µM (active) and 11.5 µM (active); in [3], 53.9 µM (active) and 23.4 µM (active); in assay [5], 58.5 µM (active) and 45.8 µM (active); in [9], 45.6 µM (active); in [10], 46.5 µM (active) and 50.9 µM (active). Also, the result in assay [4], in [6], in assay [7], in [8] and in assay [9] was inactive.
With `CCOP(=S)(S)OCC`, the result in [1], in assay [2], in [3] and in [4] was inactive.
For the molecule `Nc1ccc([N+](=O)[O-])cc1Cl`, the outcome in assay [1], in assay [2], in assay [3] and in assay [4] was inactive.
Take `CC(Cl)CN(C)C` (stereo not given): the outcome in assay [1], in assay [2], in [3] and in [4] was inactive.
Turning to `C=CC(=O)OCC(CC)(COC(=O)C=C)COC(=O)C=C`, the AC50 is 1.87 µM (active) in assay [1], 2.93 µM (active) in [2], 2.34 µM (active) in assay [3] and 4.36 µM (active) in assay [4].
For the molecule `O=S1(=O)OCC2C(CO1)C1(Cl)C(Cl)=C(Cl)C2(Cl)C1(Cl)Cl` (stereo not given), the AC50 in [1] was 28.3 µM (active); in assay [3], 20 µM (active). The outcome in assay [2] and in assay [4] was inactive.
Regarding `COC(=O)C(F)(F)C(F)(F)OC(F)(C(F)(F)F)C(F)(F)OC(F)=C(F)F` (stereo not given), the result in [1], in assay [2], in assay [3], in assay [4], in [5] and in [6] was inactive. Besides, the result in assay [7], in [9] and in assay [10] was inactive. In assay [8], the AC50 was 4.67 µM (active) and 5.4 µM (active).
As for `N#Cc1c(-c2ccc(Cl)cc2)[nH]c(C(F)(F)F)c1Br`, the results for the AC50 in [1], in assay [2] and in assay [3] were 1.63 µM (active), 0.329 µM (active) and 10.1 µM (active), respectively. Further, the result in [4] was inactive.
`N#Cc1cc([N+](=O)[O-])ccc1N`: the outcome in assay [1], in assay [2], in [3] and in assay [4] was inactive.
